Each structure is given as a SMILES string. Records with an inconclusive call do not appear. Entries that show only a call come without a potency. Calls of active or inactive are those of the source. Calls come from the whole dose curve; as a rule, active = well fitted cell-killing curve with a large enough effect; inconclusive = small, poorly fitted or top-dose-only effect; inactive = flat fitted curve, though single readings scatter.
Potency is the fitted concentration of half-maximal effect.

The nature of this test: Cell Viability - LYMP2-006 (AID 978).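 Note: cells exposed to compound for 24 hours; nearly all actives have a fitted effect of over 60% in size.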 The following applies: LYMP2-006 lymphoblastoid cell viability, qHTS; series mostly up to 92.2 µM. The method in brief:
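Human lymphoblastoid cells (LYMP2-006), 2500/well in complete medium, were treated with compound for 24 hr at 37 C. Cellular ATP was read by CellTiter-Glo luminescence after 30 min, and AC50 values came from Hill-equation fits of concentration-response data.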
On the technique in general: In qHTS, concentration-response curves come from the screen itself.
For the compound `CC(C)(C)CC(C)(C)c1ccc(OCCOCC[N+](C)(C)Cc2ccccc2)cc1`, the Potency is 25.1 µM (active).

For the compound `C[C@]12CC[C@@H]3c4ccc(O)cc4CC[C@H]3[C@@H]1CC[C@@H]2O`, the Potency entry was “inactive”.

For the compound `COC1=CC(=O)C[C@@H](C)[C@]12Oc1c(Cl)c(OC)cc(OC)c1C2=O`, the Potency entry was “inactive”.

In the case of `C=CCc1ccc(O)c(OC)c1`, the Potency entry is “inactive”.

Regarding `CC(=O)Oc1ccc(C(c2ccc(OC(C)=O)cc2)c2ccccn2)cc1`, the Potency entry was “inactive”.

As to `O=C(O)CCCCC(=O)O`, the Potency entry is “inactive”.

Turning to `CCCCCCc1ccc(O)cc1O`, the Potency result was “inactive”.

For `Nc1ccc(C(=O)O)cc1`, the Potency result is “inactive”.

`CC(=O)O[C@]1(C(C)=O)CC[C@H]2[C@@H]3C[C@H](C)C4=CC(=O)CC[C@]4(C)[C@H]3CC[C@@]21C`: the Potency is 39.8 µM (active).

`CC(O)C(=O)O` (stereo not given): the Potency result was “inactive”.

Regarding `O=c1ccc2ccccc2o1`, the Potency entry was “inactive”.

On to `NC(=NCCCCCCN=C(N)/N=C(\N)Nc1ccc(Cl)cc1)/N=C(\N)Nc1ccc(Cl)cc1`, for which the Potency is 39.8 µM (active).

Take `O=C1OC(c2ccc(O)cc2)(c2ccc(O)cc2)c2ccccc21`: the Potency entry was “inactive”.

For the compound `CC/C(=C(/CC)c1ccc(O)cc1)c1ccc(O)cc1`, the Potency entry was “inactive”.

For `CN(C)/N=N/c1nc[nH]c1C(N)=O`, the Potency entry is “inactive”.

Source of the values: PubChem BioAssay (NCATS).
